# Results reported in PubChem BioAssay AID1159506 (National Center for Advancing Translational Sciences (NCATS), 2015).
# In all, about 59,000 sequences were measured (the read-out: median about -0.00055, lowest 2% from about -2 on). The sample as a whole holds a higher share of the lowest values than the screen did.
# Assay: Identification of proteins required for the processing of the EWS-FLI1 nascent transcript;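 further: robust z of luciferase light less the median z of siRNAs with the same seed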
# Conditions: TC32 Ewing sarcoma NR0B1-luc vs CMV-luc (EWS-FLI1 target promoter against control promoter), 48 h; screened at 20 nM (by protocol)
# In short: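 Readout: OneGlo luminescence, 48 h post-transfection, TC32-NR0B1-luc vs TC32-CMV-luc in parallel. siRNA 20 nM final, RNAiMax lipid, 600 cells/well; z-score-MAD transformed, then seed-adjusted.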
row,Sequence,seed-corrected z-score
1,UAAGAUGAUCGUGAACUUG against RPL39L,0.982
2,AAACCAAGUAGCUUGAUGU against LOC647275,0.229
3,UCCGUUAUAAACAAACAGG against ITGA11,-0.259
4,UCCUGGAUGCGAUUUAUGG against DDRGK1,-0.145
5,UAUCUUUAAAGUGUAUCUA against FAM230B,0.596
6,UAGAUCUUUCCUCUGGUGG against FAM132B,-0.705
7,UUUCAGAGCCUUUCCCUGC against LTA,-0.389
8,UUCGAUAUUAGGGUAGCGG against SNRNP200,-1.21
9,AACGGUAUUGAUGACAGCC against TMLHE,-0.307
10,UUAACAUGCAAGAAAUGUC against SPO11,2.19
11,UACAGGGCAAUGAACAGGG against FGR,0.274
12,UCUCCUCAAAGCACCAGCC against LOC653712,-0.019
13,AAGUUGUCAAACAAGCCCU against CHTF18,-3
14,AAGGUGUUUCGAGUUAUGC against POLR2J,-0.205
15,UGAGUGAAGUGCGAUAUCC against ELL,0.176
16,AACAGGACAAUUUUAGCAC against OR1L1,-2.6
17,UUGCAUUUUCAGGUACUUG against RDH5,-0.555
18,UUUGGUGCAAAGUCCAUGC against SKIV2L,-2.51
19,AAUGAUUGCACUAAUCUUC against IK,-3.4

row,Sequence,seed-corrected z-score
1,UCUGUUUGAUGUUAGGUUG against PACS1,-0.0479
2,UAACGAUACAUUUGCUUGG against SGIP1,0.118
3,UUUUUCGACAGGAAAGUGU against C5orf60,0.245
4,UGGUCUAAGGCUUUGAUGC against KLK2,-0.348
5,UGUGAUGUUAGCAAUCUUC against TAS2R41,-0.517
6,UCGUUUCAAAGGGCUGUGG against SAMD4A,-2.94
7,UUACUGGAGACCAAUCUUC against FDFT1,-1.01
8,UAUCUUCUAAUGCAAUCCU against RTP2,0.814
9,UACAGCUAAACUGUACAGC against ORC6,-2.09
10,UUGGUGACUGUGCGCAUCC against TACR2,-0.41
11,AUUGGUAGAACAAAGUUCC against PRELID3A,0.478
12,UUGUUAUGAAUGUACAUCG against TMEM181,-5
13,AUGGUGAAGACGUAGUUGC against CACNA1H,-1.21
14,UACAUUGUGAGAUCCCUGG against C17orf78,-2.15
15,UUUUGAUUGAGAGGAUCGU against MBD2,0.911
16,UUACUGACGACAUCAUUCC against PRPF40A,-0.273
17,UUUAGGAACCUUGACUAGC against GTF2F2,0.153
18,AUACUUGUACAAUCGGUGC against DIDO1,0.123
